Inconclusive results are not listed. Activity calls are given as the source filed them. Unless noted, calls follow the shape of the full dose curve.
How the values were obtained:
[1] = Natriuretic polypeptide receptor (hNpr1) antagonism - Pilot counterscreen GloSensor control cell line (AID 1347045); details: HEK293 cGMP GloSensor cells, SNP-stimulated luminescence, 20 min; series mostly up to 38.3 µM
How it was run: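 HEK293 cells carrying the GloSensor cGMP sensor (GIP/pGS-40F) were loaded with 2% GloSensor reagent for 2 h, exposed to compounds for 30 min, and then stimulated with 50 uM sodium nitroprusside for 20 min at room temperature.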

[2] = target: Atrial natriuretic peptide receptor 2 (Homo sapiens) (UniProt P20594); assay: Natriuretic polypeptide receptor (hNpr2) antagonism - Pilot subtype selectivity assay (AID 1347050); details: NPR2-expressing cells, cGMP antagonist-mode read-out; series mostly up to 38.3 µM
How it was run: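 cGMP-sensor HEK293/hNpr2 cells; 2% GloSensor reagent 2 h RT; compounds 30 min; baseline luminescence read; 1 nM hNppC agonist 20 min RT; final luminescence read by CCD camera. Antagonism = reduced post-agonist signal.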

[3] = target: Atrial natriuretic peptide receptor 1 (Homo sapiens) (UniProt P16066); assay: Natriuretic polypeptide receptor (hNpr1) antagonism - Pilot screen (AID 1347049); details: hNpr1 cells, antagonist mode cGMP read-out; series mostly up to 57.5 µM;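 also: agonist-evoked cGMP luminescence read 20 min after hNppA addition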
How it was run: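 HEK293 cells co-expressing hNpr1 and the GloSensor pGS-40F cGMP luciferase sensor were preloaded with 2% GloSensor reagent for 2 h. Compounds were added for 30 min at room temperature, then cells were stimulated with 0.1 nM hNppA for 20 min before luminescence readout.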

[4] = NS1 protein of Zika virus - qHTS assay to identify small molecule inhibitors in human HEK 293 cells (AID 1347053; active = well fitted inhibition curve with a large enough effect; also: nearly all actives have a fitted effect of over 55% in size); details: HEK293 ZIKV MR766 infection, NS1 TR-FRET, 24 h; series mostly up to 46.1 µM
How it was run: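 Following 20 h seeding, HEK 293 cells took compound, then 1 h later ZIKV MR766 (MOI = 0.5). Incubation ran 24 h at 37 C before TR-FRET detection of NS1; a drop in signal indicates inhibition.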

[5] = target: Tyrosine-protein phosphatase non-receptor type substrate 1 (Homo sapiens) + Leukocyte surface antigen CD47 (Homo sapiens) (UniProt P78324+Q08722); assay: CD47-SIRPalpha protein protein interaction - LANCE assay qHTS validation (AID 1347057; active = well fitted curve in the direction sought with a large enough effect in the signal ratio, with a control signal flat, not every such curve was filed as active; the % refers to the signal ratio; also: potency is read from the fitted curve at half-maximal effect); details: Recombinant CD47-His / biotin-SIRPalpha, TR-FRET ratio; series mostly up to 38.3 µM
How it was run: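 First, His-tagged CD47 and Eu-labelled anti-His antibody met the compound for 30 min; next, site-specifically biotinylated SIRPalpha was added for 30 min; finally streptavidin-APC was added before reading the TR-FRET ratio.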

Measured: Potency

Chain of Tyrosine-protein phosphatase non-receptor type substrate 1 (Homo sapiens) + Leukocyte surface antigen CD47 (Homo sapiens) (P78324 whole entry, looked up): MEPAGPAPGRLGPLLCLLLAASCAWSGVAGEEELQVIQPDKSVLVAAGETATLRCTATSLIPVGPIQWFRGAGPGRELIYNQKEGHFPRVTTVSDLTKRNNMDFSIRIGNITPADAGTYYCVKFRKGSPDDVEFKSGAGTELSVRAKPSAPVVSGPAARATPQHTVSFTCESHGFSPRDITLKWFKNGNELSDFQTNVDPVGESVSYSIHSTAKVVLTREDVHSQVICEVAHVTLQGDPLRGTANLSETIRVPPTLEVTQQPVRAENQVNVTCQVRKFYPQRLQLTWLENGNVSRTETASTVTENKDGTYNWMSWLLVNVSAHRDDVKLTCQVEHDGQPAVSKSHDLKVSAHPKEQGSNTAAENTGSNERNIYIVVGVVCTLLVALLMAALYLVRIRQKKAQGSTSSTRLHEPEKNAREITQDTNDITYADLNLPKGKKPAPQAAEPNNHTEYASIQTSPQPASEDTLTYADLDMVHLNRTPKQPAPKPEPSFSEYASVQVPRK
Chain of Tyrosine-protein phosphatase non-receptor type substrate 1 (Homo sapiens) + Leukocyte surface antigen CD47 (Homo sapiens) (Q08722 whole entry, looked up): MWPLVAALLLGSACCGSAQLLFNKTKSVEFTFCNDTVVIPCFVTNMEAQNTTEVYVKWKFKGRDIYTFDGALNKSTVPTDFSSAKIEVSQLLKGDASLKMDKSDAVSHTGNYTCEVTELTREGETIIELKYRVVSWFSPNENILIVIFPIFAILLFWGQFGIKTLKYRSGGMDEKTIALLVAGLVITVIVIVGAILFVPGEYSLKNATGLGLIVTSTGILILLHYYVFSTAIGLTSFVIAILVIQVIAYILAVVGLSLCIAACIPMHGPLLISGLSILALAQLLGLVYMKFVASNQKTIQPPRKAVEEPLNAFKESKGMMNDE
Chain of Atrial natriuretic peptide receptor 2 (Homo sapiens) (P20594 whole entry, looked up): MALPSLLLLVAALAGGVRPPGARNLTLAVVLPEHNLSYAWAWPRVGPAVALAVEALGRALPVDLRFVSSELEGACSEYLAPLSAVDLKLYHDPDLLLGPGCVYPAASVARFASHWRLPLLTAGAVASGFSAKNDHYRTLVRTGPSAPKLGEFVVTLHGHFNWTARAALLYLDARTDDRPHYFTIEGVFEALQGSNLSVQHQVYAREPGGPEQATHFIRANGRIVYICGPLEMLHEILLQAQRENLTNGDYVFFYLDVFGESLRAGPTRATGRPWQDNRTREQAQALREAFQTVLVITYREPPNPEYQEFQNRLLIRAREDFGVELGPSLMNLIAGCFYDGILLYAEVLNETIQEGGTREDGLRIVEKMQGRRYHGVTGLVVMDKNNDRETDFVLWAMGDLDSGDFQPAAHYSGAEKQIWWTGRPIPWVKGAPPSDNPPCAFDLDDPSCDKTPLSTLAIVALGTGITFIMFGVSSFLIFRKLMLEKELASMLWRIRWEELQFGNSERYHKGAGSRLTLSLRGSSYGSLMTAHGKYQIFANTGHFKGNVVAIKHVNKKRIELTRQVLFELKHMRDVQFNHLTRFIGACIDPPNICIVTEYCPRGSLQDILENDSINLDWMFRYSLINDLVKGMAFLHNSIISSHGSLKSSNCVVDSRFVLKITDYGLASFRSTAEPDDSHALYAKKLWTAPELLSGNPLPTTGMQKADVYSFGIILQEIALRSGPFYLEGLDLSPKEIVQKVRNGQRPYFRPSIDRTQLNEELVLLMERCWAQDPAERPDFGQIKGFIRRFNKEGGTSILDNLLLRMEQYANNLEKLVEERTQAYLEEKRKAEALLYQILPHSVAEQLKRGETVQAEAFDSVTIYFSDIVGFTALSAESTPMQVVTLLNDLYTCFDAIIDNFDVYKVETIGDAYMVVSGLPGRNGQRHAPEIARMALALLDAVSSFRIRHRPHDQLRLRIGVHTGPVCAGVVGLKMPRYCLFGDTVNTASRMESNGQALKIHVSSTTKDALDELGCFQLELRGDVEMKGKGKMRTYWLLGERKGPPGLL
Chain of Atrial natriuretic peptide receptor 1 (Homo sapiens) (P16066 whole entry, looked up): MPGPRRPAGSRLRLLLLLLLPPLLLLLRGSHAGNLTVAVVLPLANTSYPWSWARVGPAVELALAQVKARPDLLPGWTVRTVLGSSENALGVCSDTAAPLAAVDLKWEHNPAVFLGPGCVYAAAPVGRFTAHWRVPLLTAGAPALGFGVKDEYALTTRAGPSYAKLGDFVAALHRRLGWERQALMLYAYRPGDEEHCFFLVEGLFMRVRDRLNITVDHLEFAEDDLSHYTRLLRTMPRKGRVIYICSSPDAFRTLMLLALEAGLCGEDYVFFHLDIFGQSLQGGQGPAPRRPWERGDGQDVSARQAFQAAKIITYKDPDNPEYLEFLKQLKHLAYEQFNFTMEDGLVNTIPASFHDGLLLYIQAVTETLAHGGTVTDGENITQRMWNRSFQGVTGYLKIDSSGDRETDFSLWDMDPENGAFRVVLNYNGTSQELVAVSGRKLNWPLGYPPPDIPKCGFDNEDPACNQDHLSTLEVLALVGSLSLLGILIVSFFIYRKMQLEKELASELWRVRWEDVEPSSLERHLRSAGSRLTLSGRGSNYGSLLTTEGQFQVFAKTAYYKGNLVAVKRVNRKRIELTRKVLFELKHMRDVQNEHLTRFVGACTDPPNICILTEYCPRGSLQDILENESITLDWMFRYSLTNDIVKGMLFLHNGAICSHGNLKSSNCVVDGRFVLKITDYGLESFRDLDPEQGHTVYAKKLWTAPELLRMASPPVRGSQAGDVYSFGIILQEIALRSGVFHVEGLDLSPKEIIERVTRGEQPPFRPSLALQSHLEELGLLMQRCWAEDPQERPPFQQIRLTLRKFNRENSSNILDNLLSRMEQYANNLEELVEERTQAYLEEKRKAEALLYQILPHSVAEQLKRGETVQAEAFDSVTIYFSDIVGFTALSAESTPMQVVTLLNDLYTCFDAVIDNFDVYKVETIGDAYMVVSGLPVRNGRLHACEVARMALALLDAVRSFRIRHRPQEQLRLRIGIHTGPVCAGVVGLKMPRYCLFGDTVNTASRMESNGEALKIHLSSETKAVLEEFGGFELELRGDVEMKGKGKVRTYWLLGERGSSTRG

O=C(O)c1cc[c]([Hg][Cl])cc1
inactive: [1] | [2]

CN1CC[C@@]2(C)c3cc(OC(=O)Nc4ccccc4)ccc3N(C)[C@@H]12
inactive: all assays above

OC1CCCCC1N1CCC(c2ccccc2)CC1 (stereo unspecified)
inactive: all assays above

NCCCP(=O)(O)O
inactive: all assays above

CN(N=O)c1cc(O)ccc1O
inactive: [3] | [4] | [5]

[Cl-].[Cl][Pt].[NH2-].[NH2-].c1ccncc1
inactive: [4]

CCCN(CCC)[C@@H]1CCc2cccc(O)c2C1
not listed: [3]
inactive: all other assays above

CC(=O)OCC1=C(C(=O)O)N2C(=O)[C@@H](NC(=O)CCC[C@@H](N)C(=O)O)[C@H]2SC1
active: [5] 4.65 µM
inactive: all other assays above

c1ccc2cc(CC3=NCCN3)ccc2c1
inactive: all assays above

O=C(NC1CN2CCC1CC2)c1cc2ccoc2cn1 (stereo unspecified)
inactive: [4] | [5]

C=CCN1C[C@@H](C)N([C@H](c2ccc(C(=O)N(CC)CC)cc2)c2cccc(OC)c2)C[C@@H]1C
inactive: [3] | [2] | [5]

CCCN1CCC[C@@H](c2cccc(O)c2)C1
inactive: all assays above

CN1CC[C@@]2(C)c3cc(O)ccc3N(C)C12 (stereo partly specified)
not listed: [1]
inactive: all other assays above

NC(C(=O)O)c1cc(=O)[nH]o1 (stereo unspecified)
not listed: [1]
inactive: all other assays above

C[C@H]1C2Cc3ccc(O)cc3[C@@]1(C)CCN2CC1CC1
inactive: [4] | [5]

N#C/C(=C/c1ccc(O)c(O)c1)C(N)=S
inactive: [3] | [2] | [4]

O=C1/C(=C/c2ccccc2)C[C@@]2(O)[C@H]3Cc4ccc(O)c5c4[C@@]2(CCN3CC2CC2)[C@H]1O5
inactive: [5]

C#CCN[C@H](C)Cc1ccccc1
not listed: [3]
inactive: all other assays above

Cc1[nH]c2ccc(O)cc2c1CCN
inactive: all assays above

CN1CCC[C@@H]1Cc1c[nH]c2ccc(Nc3ncccc3[N+](=O)[O-])cc12
inactive: [4]

O=c1ccc2[nH]cc(C3=CCNCC3)c2[nH]1
inactive: [4] | [5]

COc1ccc(CNC(=O)/C=C/c2ccc3[nH]cc(CCN(C)C)c3c2)cc1
inactive: all assays above

From PubChem BioAssay (NCATS)
